# High-throughput results deposited in PubChem BioAssay by National Center for Advancing Translational Sciences (NCATS).
# CHX counter: counter-screen hit for Shiga toxin inhibitors, cycloheximide. cell reporter, cycloheximide protein synthesis inhibition counterscreen. AID 2314. max response, %. actives 12% (n = 300,000); in the data active means max response mostly above about 13%, no sharp cut-off; inactive means mostly below about 14%; further: read at 38.3 µM for the half of the compounds with a filed dose; 0% is about no effect
# FBPA Giardia inh: blocks Giardia fructose-bisphosphate aldolase activity; purified Giardia FBPA; actives 0.71% (n = 290,000); Potency, µM (series often up to 59.6 µM), for inactives: at the top dose activity, negative = inhibition, most hits filed as inhibitors; A8B2U2; further: potency means the concentration at half of the fitted maximal effect; on the % scale 0 is the no-effect control and ±100 the full control effect; nearly all actives have a fitted effect of over 55% in size
# Target sequence (A8B2U2 whole entry, looked up): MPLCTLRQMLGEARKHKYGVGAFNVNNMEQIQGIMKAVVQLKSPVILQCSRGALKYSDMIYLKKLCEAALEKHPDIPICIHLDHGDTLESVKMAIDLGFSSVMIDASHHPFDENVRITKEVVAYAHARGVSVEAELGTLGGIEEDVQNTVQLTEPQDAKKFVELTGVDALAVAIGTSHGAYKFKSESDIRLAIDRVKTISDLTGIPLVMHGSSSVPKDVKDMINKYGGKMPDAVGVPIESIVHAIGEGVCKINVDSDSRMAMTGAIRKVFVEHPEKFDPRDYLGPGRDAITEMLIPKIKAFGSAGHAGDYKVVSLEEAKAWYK
#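 Giardia FBPA (40 nM reagent) was preincubated 10 min at RT with compound (up to 57.5 uM final), then substrate plus GAPDH/TPI/NAD/arsenate coupling system with diaphorase/resazurin was added; resorufin fluorescence (525/598 nm) was read after 20 min.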
# Shiga toxin inh: blocks Shiga toxin action in Vero cells; Vero cells, Shiga toxin protein synthesis inhibition reporter; inhibition, % at 38.7 µM; actives 9.2% (n = 290,000); AID 2315; in the data active means inhibition mostly above about 28%, no sharp cut-off; inactive means mostly below about 43%; further: 0% is about no effect
# Tb PYK inh: blocks Trypanosoma brucei pyruvate kinase. actives 0.12% (n = 410,000). TbPYK enzyme, Kinase-Glo Plus ATP luminescence, 45 min. AID 624173. Q57TT1. Potency, µM (titrated, usually from 76.8 µM), for inactives: at the highest dose activity, negative = inhibition, most hits filed as inhibitors; further: potency means the concentration at half of the fitted maximal effect; on the % scale 0 is the no-effect control and ±100 the full control effect; nearly all actives have a fitted effect of over 50% in size
#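 Glycolytic pyruvate kinase of T. brucei was incubated with substrate, test compound and 130 uM ADP for 45 minutes at room temperature. Luminescent Kinase-Glo Plus signal was measured after 10 minutes.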
# LmPK inhibitor: blocks Leishmania mexicana pyruvate kinase activity; AID 1721; actives 0.37% (n = 290,000); purified LmPK, Kinase-Glo ATP luminescence, 1 h; Potency, µM (highest dose often 57.5 µM), for the others: at the top dose activity change, negative = inhibition, usual class: inhibitors; further: potency means the concentration at half of the fitted maximal effect; on the % scale 0 is the no-effect control and ±100 the full control effect
#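 qHTS format; LmPK 0.1 nM; substrates PEP 0.5 mM and ADP 0.1 mM. One-hour room-temperature incubation, then coupled luciferase luminescence; 0.5 nM enzyme wells mark activation.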
# RE007 growth inh: less growth of the S. pombe RE007 Vpr strain; S. pombe RE007 Vpr strain, BacTiter-Glo ATP luminescence, 24 h; Potency, µM (top dose mostly 92.2 µM), for the others: at the top dose activity change, negative = less growth, hits mostly inhibitors; actives 0.21% (n = 360,000); AID 651644; active means well fitted falling curve with a large enough effect; further: potency means the concentration at half of the fitted maximal effect; on the % scale 0 is the no-effect control and ±100 the full control effect; nearly all actives have a fitted effect of over 50% in size
#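 Fission yeast strain RE007, carrying one chromosomally integrated HIV-1 vpr copy, was seeded at OD 0.01 in PMG+AL medium with 23 nL pinned compound. After 24 h at 30 °C and 99% humidity, viability was read by BacTiter-Glo luminescence.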
# Active calls of the source: *; ? = inconclusive; . = no result shown; + = active, no number; [ ] = another dose, or the depositor's remark. This excerpt belongs to a sample that is enriched for hits. Unless noted, the call rests on the fitted dose curve; in most records, active means well fitted curve in the direction sought with a large enough effect; inconclusive means small, poorly fitted or top-dose-only effect, or another doubt; inactive means no such curve, though single readings can be large; an effect the other way counts as inactive or inconclusive.
SMILES,CHX counter,FBPA Giardia inh,Shiga toxin inh,Tb PYK inh,LmPK inhibitor,RE007 growth inh
CCCCC(c1nnnn1Cc1ccco1)N1CCN(c2nc3ccccc3s2)CC1 (configuration not stated),23.0*,-1.3%,62.4*,-4.2%,0.7%,4.4%
CCC(=O)NCCc1nc2cc(NC(=O)c3ccco3)ccc2n1C,15.5*,-9.7%,44.0*,1.3%,1.3%,1.9%
CN(C)S(=O)(=O)c1ccc(C(=O)Nc2ccc(F)cc2F)cc1,8.0,0.9%,15.3,-1.6%,0.5%,-1.8%
Cc1ccc(NC(=O)c2ccc(OC(=O)CCN3C(=O)c4ccccc4C3=O)cc2)cc1,36.7*,-3.0%,72.3*,11.2%,0.9%,-11.1%
Cc1cc2n(n1)CCC(=O)N2Cc1ccc(C(=O)Nc2cccc(C(F)(F)F)c2)cc1,.,.,.,3.0%,.,.
Cn1c(SCC(=O)Nc2ccc3c(c2)OCO3)nnc1C(F)(F)F,.,.,.,-3.5%,.,-8.3%
CC(=O)c1c(C)[nH]c(C(=O)COC(=O)CCSc2ccccc2)c1C,-1.6,-7.0%,-5.6,7.4%,3.1%,2.2%
O=C(Nc1ccccc1F)NC1CC1,23.0,6.1%,52.1*,-0.4%,1.9%,3.7%
OC1CCCCC1Sc1nc2ccccc2s1 (configuration not stated),42.2*,3.8%,104.1*,-4.4%,-2.9%,-27.1%
Nc1nc2c(s1)CCCCCCCCCC2,-1.4,-8.7%,1.5,2.1%,3.1%,-6.1%
Fc1cc2nc(-c3ccncc3)[nH]c2cc1F,24.2*,-5.6%,71.4,-12.5%,-8.4%,-5.2%
COC(=O)CCC(=O)c1oc2ccccc2c1N,42.3*,7.3%,89.1*,-8.9%,-0.5%,-11.2%
O=C1CS(=O)(=O)C2(C(=O)Nc3ccccc32)N1c1cccc(Cl)c1 (configuration not stated),.,.,.,-3.6%,.,.
CC(C)c1ccc(NC(=O)NN2CCOCC2)cc1,42.6*,7.0%,138.2*,-3.7%,-5.3%[11.5 µM],3.3%
O=C(NC1CC1)c1sc2cc(F)ccc2c1Cl,.,.,.,-11.4%,.,?
CC#CC(=O)N1CCCC(Cc2cccc(OC)c2)(C(=O)OCC)C1 (configuration not stated),43.4*,-0.2%,32.5*,-2.7%,-1.8%,1.0%
N/C(=N\OC(=O)c1ccc(Cl)cc1)c1ccn[nH]1,39.3*,.,48.8*,-16.1%,-27.0%,?
Cc1ccccc1Nc1cc(C(=O)NC2CCC(C)CC2)c2ccccc2n1 (configuration not stated),.,.,.,0.4%,.,.
O=C(Nc1ccccc1)Nc1cccc2ccccc12,18.7*,-0.1%,26.5,-1.9%,4.2%,82.8%
CO[C@H]1COC(=O)[C@H](C)NC(=O)C/C=C\[C@@H](C)[C@@H](NS(=O)(=O)c2ccc(C)cc2)COC(=O)C/C=C\[C@@H]1C,.,0.9%[12.9 µM],.,.,.,.
COc1ccc(/C=C/C(=O)NCc2ccccn2)cc1,16.9*,5.1%,33.6*,-4.8%,1.8%,7.8%
Cc1ccccc1CC(=O)N1CCCC(CCC(=O)N2CCN(c3ccccn3)CC2)C1 (configuration not stated),-1.3,1.1%,-7.8,1.5%,0.4%,-2.7%
O=C(Nc1nnc(Cc2ccc(Cl)cc2)s1)C1CCCO1 (configuration not stated),17.6,0.3%,40.4,-3.9%,-1.2%,-13.7%
O=C(Nc1sc2c(c1C(=O)O)CCCCC2)c1cccs1,66.0*,-15.4%,128.6*,-2.3%,-8.8%,?
N[C@@H](CSCCCO)C(=O)O,.,.,.,5.1%,.,.
SMILES,CHX counter,FBPA Giardia inh,Shiga toxin inh,Tb PYK inh,LmPK inhibitor,RE007 growth inh
CC(=O)Nc1cc(-c2nc3cc(Cl)ccc3o2)ccc1C,.,.,.,-2.1%,.,.
CN(C)c1ccc(/C=C/C(=O)c2ccc3c(c2)OCCO3)cc1[N+](=O)[O-],42.7*,0.7%,+,4.9%,-17.2%,4.8%
Cc1nc(N)nc(N/N=C/c2c(F)cccc2Cl)n1,-2.4,?,30.7,0.7%,-9.5%,-10.3%
CC1=NN(c2cccc(C(=O)O)c2)C(=O)/C1=C\C=C/c1ccccc1,79.9*,-24.1%,+,?,-1.6%,-25.6%
CCc1ccc(-c2cc(C(=O)N/N=C/c3c[nH]c4ccccc34)[nH]n2)cc1,35.2*,-1.0%,105.7*,4.7%,3.7%,3.0%
Cc1cc(N)n(-c2ccccn2)n1,17.4*,0.6%,72.0*,0.9%,-11.5%,-0.4%
C/C(=N\NC(=O)c1cccc(Br)c1)c1ccccn1,26.6*,?,87.4*,-2.6%,1.8%,?
O=C(NCCc1ccccc1)c1ccccc1[N+](=O)[O-],22.5*,0.8%,43.8*,-2.5%,-14.7%,11.2%
COc1ccc(CC(=O)NNC(=O)COc2ccc(Br)cc2C)cc1OC,-3.3,3.8%,13.5,-8.4%,9.6%,1.0%
CCOC(=O)CSc1nc2cc(C)ccc2cc1C#N,40.5*,-3.5%,100.0*,-6.7%,3.1%,-2.6%
CCOC(=O)c1c(C)[nH]c(C(=O)N2CCCC(C(=O)c3cccc(OC)c3)C2)c1C (configuration not stated),2.0,-3.4%,-7.9,-19.5%,6.1%,-0.8%
CCOC(=O)Cc1ccc(NC(=O)c2ccc(C(C)(C)C)cc2)cc1,26.3,-14.4%,35.1,-9.1%,2.1%,-8.2%
O=[N+]([O-])c1cc(S(=O)(=O)C(F)(F)F)ccc1NCC1CCCO1 (configuration not stated),12.1,7.5%,32.4*,-6.1%,9.4%,20.7%
COc1ccc(C(=O)N2CCCC(Nc3ccc(F)cc3)C2)cc1F (configuration not stated),-1.9,13.9%,-7.5,-5.7%,2.1%,2.7%
OCCCNCc1ccc(N(c2ccccc2)c2ccccc2)cc1,-6.5,?,-18.9,1.2%,1.8%,1.4%
COC(=O)c1ccccc1NC(=O)NC1CCC(C)CC1 (configuration not stated),16.3*,-0.8%,33.7*,-12.6%,-2.3%,-0.6%
CC(=O)c1ccc(NC(=O)Nc2cccc3ccccc23)cc1,26.8*,.,11.9,0.7%,0.8%,6.1%
Cc1cccc(C(=O)N2CCc3cc(CNC(=O)c4cc5ccccc5[nH]4)ccc32)c1,.,.,.,-1.1%,.,.
CC(=O)CSc1nnc2cc(C)c3cc(C)cc(C)c3n12,.,.,.,-8.8%,.,.
CC1(C)CN=C(NCc2ccccc2Cl)S1,17.2*,-5.3%,55.1*,-5.9%,2.4%,-10.0%
c1ccc(Cc2nnc3sc(C4COc5ccccc5O4)nn23)cc1 (configuration not stated),-0.1,1.0%,1.0,-13.3%,-3.3%,?
N#Cc1ccc(C(=O)CSc2n[nH]c(=O)n2Cc2ccco2)cc1,1.3,-3.0%,5.1,-7.0%,1.0%,5.2%
Cc1nc2ccc(NC(=O)c3cccc(C(F)(F)F)c3)cc2o1,20.6*,-2.8%,60.3,-3.1%,8.1%,-17.1%
CCC(=O)N1CCC(C)(C(=O)Nc2ccc(OC)c(OC)c2)C1 (configuration not stated),.,.,.,0.7%,.,8.4%[18.4 µM]
CCOc1ccc(C(=O)NCCc2sc3nc(-c4ccc(Cl)cc4)nn3c2C)cc1OCC,.,.,.,-1.7%,.,.
O=C(CNC(=O)c1ccc(Br)o1)NCc1ccc(Cl)cc1,-1.2,.,-3.7,1.2%,-0.5%,-2.6%
C=CCNC(=O)O/N=C/c1csc([N+](=O)[O-])c1,12.3,-2.4%,32.4*,-4.3%,5.3%,-6.3%
